# In article PMC7862700, “An all-to-all approach to the identification of sequence-specific readers for epigenetic DNA modifications on cytosine”:
# Experiments:
# Assay in all cases: DAPPL (digital affinity profiling via proximity ligation, sequencing); 10 mM Tris-HCl pH 7.5, 50 mM NaCl, 1 mM DTT, 4% glycerol, room temperature, 30 min; GST-TFs on glutathione beads, 16-mer random dsDNA library, 0.1% formaldehyde crosslink after washing; high values mean tight binding
# FLI1 = biological target: T1, FLI1 (Homo sapiens, UniProt Q01543 1-452); conditions: protein: recombinant; tags: N-terminal GST; dsDNA, one strand shown
# T1 sequence: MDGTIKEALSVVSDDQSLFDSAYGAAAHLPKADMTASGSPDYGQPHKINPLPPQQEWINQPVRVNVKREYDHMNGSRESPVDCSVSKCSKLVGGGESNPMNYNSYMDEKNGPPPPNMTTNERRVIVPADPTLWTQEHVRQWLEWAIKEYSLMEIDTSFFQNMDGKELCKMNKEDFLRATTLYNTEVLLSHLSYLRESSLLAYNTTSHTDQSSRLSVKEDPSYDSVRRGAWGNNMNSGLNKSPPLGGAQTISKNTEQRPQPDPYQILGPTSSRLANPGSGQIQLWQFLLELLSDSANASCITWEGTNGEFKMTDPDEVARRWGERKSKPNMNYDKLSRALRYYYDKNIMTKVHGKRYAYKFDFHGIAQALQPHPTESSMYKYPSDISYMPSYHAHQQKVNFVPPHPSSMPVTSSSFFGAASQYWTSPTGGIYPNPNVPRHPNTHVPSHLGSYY
# Procedure, shortened: (§1)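 Human transcription factors fused to GST were expressed in yeast, captured on glutathione beads, given DNA barcodes and pooled with a GST-only negative control. Pools were incubated with 200 nmole of a 16-mer random double-stranded DNA library in Tris/NaCl/DTT/glycerol buffer at room temperature for 30 min. They were then washed, crosslinked with 0.1% formaldehyde, proximity-ligated (BsaI/T4 ligase, 1 h, 37 °C), PCR-amplified and sequenced on an Illumina NextSeq500. Binding signal is each 6-mer's read frequency for a factor divided by its frequency for the GST control.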
# ELK1 = biological target: T2, ELK1 (Homo sapiens, UniProt P19419 1-428); conditions: protein: recombinant; tags: N-terminal GST; dsDNA, one strand shown
# T2 sequence: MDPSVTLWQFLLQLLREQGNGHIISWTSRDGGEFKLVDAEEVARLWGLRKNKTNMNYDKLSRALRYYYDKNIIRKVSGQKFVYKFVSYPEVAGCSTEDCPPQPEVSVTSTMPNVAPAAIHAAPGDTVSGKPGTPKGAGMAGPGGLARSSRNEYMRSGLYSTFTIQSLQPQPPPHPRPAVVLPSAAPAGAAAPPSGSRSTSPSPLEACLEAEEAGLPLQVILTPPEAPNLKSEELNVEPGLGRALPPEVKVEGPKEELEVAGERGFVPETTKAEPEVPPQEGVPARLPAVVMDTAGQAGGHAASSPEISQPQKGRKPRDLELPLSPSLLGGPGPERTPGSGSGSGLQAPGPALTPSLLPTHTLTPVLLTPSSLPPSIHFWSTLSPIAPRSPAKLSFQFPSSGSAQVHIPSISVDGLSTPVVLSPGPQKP
# Procedure, shortened: as §1
# GABPA = biological target: T3, GABPA (Homo sapiens, UniProt Q06546 1-454); conditions: protein: recombinant; tags: N-terminal GST; dsDNA, one strand shown
# T3 sequence: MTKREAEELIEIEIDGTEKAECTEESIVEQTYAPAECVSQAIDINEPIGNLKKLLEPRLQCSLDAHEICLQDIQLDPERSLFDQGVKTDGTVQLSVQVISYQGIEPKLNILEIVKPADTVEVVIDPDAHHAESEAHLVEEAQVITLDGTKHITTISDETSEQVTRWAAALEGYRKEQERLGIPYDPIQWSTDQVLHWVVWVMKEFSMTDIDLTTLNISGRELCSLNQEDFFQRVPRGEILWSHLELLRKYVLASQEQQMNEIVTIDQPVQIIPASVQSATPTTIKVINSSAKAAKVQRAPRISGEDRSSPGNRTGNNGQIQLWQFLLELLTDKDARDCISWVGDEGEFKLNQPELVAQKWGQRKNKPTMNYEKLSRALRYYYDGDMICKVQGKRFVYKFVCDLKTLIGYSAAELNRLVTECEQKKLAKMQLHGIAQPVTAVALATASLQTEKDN
# Procedure, shortened: as §1
# ERG = biological target: T4, ERG (Homo sapiens, UniProt P11308 1-479); conditions: protein: recombinant; tags: N-terminal GST; dsDNA, one strand shown
# T4 sequence: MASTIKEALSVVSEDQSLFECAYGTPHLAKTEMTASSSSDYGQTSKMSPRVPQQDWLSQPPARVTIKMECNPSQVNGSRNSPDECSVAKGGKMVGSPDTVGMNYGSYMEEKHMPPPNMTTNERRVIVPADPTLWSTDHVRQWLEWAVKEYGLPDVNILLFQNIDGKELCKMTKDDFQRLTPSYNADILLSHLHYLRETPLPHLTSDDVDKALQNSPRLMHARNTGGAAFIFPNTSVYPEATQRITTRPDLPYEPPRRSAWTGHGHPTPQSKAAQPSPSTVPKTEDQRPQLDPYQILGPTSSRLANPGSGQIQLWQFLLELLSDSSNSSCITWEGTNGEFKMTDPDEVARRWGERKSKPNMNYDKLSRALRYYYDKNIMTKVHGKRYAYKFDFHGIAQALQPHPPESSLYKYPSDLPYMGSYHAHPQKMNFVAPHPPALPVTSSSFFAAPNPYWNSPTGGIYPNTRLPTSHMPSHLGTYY
# Procedure, shortened: as §1
# ELF1 = ELF1 (Homo sapiens, UniProt P32519 1-619); conditions: protein: recombinant; tags: N-terminal GST; dsDNA, one strand shown
# Procedure, shortened: as §1
# EHF = biological target: T5, EHF (Homo sapiens, UniProt Q9NZC4 1-300); conditions: protein: recombinant; tags: N-terminal GST; dsDNA, one strand shown
# T5 sequence: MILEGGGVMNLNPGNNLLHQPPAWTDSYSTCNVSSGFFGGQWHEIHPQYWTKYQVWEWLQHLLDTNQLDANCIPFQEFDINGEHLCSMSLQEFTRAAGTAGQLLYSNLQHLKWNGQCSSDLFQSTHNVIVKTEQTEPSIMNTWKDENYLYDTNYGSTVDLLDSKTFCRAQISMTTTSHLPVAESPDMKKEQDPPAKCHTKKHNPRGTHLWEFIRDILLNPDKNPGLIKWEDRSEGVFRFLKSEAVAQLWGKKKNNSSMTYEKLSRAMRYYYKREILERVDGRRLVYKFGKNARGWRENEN
# Procedure, shortened: as §1
# SPI1 = SPI1 (Homo sapiens, UniProt P17947 1-270); conditions: protein: recombinant; tags: N-terminal GST; dsDNA, one strand shown
# Procedure, shortened: as §1
# SPIB = SPIB (Homo sapiens, UniProt Q01892 1-262); conditions: protein: recombinant; tags: N-terminal GST; dsDNA, one strand shown
# Procedure, shortened: as §1
# ELK3 = biological target: T6, ELK3 (Homo sapiens, UniProt P41970 1-407); conditions: protein: recombinant; tags: N-terminal GST; dsDNA, one strand shown
# T6 sequence: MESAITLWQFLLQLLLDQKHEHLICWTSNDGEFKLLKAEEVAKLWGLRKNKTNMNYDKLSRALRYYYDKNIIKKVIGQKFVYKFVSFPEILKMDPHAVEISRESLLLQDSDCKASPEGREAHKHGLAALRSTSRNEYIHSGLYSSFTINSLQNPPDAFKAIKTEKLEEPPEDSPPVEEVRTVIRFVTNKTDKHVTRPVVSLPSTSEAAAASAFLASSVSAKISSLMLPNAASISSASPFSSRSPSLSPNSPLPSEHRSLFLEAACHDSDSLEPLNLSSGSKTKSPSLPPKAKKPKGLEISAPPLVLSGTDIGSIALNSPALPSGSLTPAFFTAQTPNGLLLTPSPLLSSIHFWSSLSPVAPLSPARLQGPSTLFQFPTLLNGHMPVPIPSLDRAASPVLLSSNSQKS
# Procedure, shortened: as §1
# FEV = biological target: T7, FEV (Homo sapiens, UniProt Q99581 1-238); conditions: protein: recombinant; tags: N-terminal GST; dsDNA, one strand shown
# T7 sequence: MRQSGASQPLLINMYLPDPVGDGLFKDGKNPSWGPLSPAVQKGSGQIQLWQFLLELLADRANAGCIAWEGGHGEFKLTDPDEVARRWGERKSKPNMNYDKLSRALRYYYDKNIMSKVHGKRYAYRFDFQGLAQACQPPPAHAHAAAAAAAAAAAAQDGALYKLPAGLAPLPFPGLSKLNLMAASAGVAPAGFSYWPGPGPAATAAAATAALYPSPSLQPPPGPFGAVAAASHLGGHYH
# Procedure, shortened: as §1
# ETV5 = ETV5 (Homo sapiens, UniProt P41161 1-510); conditions: protein: recombinant; tags: N-terminal GST; dsDNA, one strand shown
# Procedure, shortened: as §1
# HSF1 = HSF1 (Homo sapiens, UniProt Q00613 1-529); conditions: protein: recombinant; tags: N-terminal GST; chain copies: 3; dsDNA, one strand shown
# Procedure, shortened: as §1
# SPIC = biological target: T8, SPIC (Homo sapiens, UniProt Q8N5J4 1-248); conditions: protein: recombinant; tags: N-terminal GST; dsDNA, one strand shown
# T8 sequence: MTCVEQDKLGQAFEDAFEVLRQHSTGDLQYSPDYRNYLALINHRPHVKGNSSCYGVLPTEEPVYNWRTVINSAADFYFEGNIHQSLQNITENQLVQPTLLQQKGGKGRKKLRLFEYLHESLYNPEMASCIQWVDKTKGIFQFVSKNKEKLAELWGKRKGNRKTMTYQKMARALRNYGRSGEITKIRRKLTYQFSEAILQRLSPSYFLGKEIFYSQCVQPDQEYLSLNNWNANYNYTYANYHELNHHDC
# Procedure, shortened: as §1
# ELF4 = ELF4 (Homo sapiens, UniProt Q99607 1-663); conditions: protein: recombinant; tags: N-terminal GST; dsDNA, one strand shown
# Procedure, shortened: as §1
# ELK4 = biological target: T9, ELK4 (Homo sapiens, UniProt P28324-2 1-405); conditions: protein: recombinant; tags: N-terminal GST; dsDNA, one strand shown
# T9 sequence: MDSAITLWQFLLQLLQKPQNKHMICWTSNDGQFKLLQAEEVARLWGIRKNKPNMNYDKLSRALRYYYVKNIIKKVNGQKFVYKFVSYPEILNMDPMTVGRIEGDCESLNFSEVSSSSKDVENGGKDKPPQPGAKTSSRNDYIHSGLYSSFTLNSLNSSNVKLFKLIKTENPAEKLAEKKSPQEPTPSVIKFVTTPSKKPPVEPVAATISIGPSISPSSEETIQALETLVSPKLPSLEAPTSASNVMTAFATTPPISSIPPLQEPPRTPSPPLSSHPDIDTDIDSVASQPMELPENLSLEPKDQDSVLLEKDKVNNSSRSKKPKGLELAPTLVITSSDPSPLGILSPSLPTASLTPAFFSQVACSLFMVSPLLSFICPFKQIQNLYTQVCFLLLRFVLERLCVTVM
# Procedure, shortened: as §1
# ETV2 = biological target: T10, ETV2 (Homo sapiens, UniProt O00321 1-342); conditions: protein: recombinant; tags: N-terminal GST; dsDNA, one strand shown
# T10 sequence: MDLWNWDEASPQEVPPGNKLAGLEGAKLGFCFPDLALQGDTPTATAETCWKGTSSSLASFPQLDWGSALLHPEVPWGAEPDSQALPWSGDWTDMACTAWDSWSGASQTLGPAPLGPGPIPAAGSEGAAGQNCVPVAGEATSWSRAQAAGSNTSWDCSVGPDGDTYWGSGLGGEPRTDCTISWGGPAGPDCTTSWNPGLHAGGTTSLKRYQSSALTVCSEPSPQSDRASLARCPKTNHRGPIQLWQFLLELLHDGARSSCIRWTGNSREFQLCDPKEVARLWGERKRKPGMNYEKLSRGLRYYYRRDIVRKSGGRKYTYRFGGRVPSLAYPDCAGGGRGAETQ
# Procedure, shortened: as §1
# ELF3 = biological target: T11, ELF3 (Homo sapiens, UniProt P78545 1-371); conditions: protein: recombinant; tags: N-terminal GST; dsDNA, one strand shown
# T11 sequence: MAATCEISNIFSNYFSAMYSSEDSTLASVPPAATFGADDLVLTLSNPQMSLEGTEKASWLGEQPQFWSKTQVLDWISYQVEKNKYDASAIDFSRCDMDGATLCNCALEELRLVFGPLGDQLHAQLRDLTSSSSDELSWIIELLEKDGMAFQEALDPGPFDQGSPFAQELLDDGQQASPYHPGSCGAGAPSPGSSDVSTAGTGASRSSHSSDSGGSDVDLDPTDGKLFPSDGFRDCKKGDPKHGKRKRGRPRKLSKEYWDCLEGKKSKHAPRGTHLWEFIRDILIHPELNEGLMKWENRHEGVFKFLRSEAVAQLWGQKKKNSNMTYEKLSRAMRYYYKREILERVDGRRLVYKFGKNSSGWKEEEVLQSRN
# Procedure, shortened: as §1
# CRX = CRX (Homo sapiens, UniProt O43186 1-299); conditions: protein: recombinant; tags: N-terminal GST; dsDNA, one strand shown
# Procedure, shortened: as §1
# ETV1 = ETV1 (Homo sapiens, UniProt P50549 1-477); conditions: protein: recombinant; tags: N-terminal GST; dsDNA, one strand shown
# Procedure, shortened: as §1
# Sequence of CRX (O43186 whole entry): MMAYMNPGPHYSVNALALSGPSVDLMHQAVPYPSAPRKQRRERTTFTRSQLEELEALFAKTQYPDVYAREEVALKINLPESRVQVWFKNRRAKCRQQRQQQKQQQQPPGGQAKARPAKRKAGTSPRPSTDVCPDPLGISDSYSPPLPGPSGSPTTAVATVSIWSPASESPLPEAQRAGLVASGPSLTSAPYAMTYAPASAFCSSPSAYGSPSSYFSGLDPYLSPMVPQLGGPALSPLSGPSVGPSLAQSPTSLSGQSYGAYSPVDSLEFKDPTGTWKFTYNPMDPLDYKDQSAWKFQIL
# Sequence of ETV1 (P50549 whole entry): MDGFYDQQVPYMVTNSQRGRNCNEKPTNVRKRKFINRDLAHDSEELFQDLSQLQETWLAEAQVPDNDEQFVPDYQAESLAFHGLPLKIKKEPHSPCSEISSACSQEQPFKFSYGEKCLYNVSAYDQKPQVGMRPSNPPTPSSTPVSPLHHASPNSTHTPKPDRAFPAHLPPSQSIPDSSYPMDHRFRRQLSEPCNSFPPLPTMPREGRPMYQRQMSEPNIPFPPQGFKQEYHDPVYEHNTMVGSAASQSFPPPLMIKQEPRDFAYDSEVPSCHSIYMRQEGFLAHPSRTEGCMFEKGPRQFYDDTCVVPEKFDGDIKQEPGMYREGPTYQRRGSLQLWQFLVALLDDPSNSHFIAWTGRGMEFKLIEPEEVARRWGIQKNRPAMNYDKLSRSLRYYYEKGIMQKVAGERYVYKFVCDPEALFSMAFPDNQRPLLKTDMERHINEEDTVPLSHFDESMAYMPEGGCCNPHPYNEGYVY
# Sequence of ETV5 (P41161 whole entry): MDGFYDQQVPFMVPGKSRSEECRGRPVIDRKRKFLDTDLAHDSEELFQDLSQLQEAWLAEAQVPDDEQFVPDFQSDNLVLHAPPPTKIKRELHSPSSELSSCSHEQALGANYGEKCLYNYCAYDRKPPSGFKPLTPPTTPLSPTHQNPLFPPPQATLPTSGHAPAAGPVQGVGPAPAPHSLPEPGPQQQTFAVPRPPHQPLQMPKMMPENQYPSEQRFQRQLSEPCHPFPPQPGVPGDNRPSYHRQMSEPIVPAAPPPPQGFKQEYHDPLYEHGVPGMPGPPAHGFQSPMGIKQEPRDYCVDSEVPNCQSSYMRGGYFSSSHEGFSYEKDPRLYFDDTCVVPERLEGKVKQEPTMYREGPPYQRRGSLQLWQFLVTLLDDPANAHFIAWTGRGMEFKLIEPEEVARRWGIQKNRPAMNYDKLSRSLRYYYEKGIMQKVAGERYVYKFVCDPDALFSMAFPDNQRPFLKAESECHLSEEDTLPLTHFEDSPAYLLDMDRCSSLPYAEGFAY
# Sequence of SPIB (Q01892 whole entry): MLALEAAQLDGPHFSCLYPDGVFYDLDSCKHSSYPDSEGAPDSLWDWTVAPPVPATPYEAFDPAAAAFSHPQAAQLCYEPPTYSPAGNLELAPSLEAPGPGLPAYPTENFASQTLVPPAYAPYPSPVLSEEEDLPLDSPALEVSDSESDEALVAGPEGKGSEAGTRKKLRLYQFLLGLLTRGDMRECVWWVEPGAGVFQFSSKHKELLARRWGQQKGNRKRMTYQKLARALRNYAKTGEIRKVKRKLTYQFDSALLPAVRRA
# Sequence of ELF1 (P32519 whole entry): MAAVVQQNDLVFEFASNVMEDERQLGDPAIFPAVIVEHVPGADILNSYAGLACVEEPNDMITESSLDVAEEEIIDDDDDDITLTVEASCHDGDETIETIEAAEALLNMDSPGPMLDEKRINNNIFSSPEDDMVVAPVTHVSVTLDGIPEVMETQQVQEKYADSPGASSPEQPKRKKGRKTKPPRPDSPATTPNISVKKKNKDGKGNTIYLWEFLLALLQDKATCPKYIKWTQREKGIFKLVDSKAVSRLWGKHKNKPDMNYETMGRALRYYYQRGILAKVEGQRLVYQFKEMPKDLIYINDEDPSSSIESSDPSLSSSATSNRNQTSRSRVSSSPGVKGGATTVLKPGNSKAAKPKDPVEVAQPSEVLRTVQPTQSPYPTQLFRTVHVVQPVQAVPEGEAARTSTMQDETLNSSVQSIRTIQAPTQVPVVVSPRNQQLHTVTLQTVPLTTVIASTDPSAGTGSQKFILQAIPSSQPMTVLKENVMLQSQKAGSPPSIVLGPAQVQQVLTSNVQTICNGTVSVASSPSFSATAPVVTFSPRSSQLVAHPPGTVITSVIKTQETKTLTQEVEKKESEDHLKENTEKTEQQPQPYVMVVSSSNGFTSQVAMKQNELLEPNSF
# Sequence of ELF4 (Q99607 whole entry): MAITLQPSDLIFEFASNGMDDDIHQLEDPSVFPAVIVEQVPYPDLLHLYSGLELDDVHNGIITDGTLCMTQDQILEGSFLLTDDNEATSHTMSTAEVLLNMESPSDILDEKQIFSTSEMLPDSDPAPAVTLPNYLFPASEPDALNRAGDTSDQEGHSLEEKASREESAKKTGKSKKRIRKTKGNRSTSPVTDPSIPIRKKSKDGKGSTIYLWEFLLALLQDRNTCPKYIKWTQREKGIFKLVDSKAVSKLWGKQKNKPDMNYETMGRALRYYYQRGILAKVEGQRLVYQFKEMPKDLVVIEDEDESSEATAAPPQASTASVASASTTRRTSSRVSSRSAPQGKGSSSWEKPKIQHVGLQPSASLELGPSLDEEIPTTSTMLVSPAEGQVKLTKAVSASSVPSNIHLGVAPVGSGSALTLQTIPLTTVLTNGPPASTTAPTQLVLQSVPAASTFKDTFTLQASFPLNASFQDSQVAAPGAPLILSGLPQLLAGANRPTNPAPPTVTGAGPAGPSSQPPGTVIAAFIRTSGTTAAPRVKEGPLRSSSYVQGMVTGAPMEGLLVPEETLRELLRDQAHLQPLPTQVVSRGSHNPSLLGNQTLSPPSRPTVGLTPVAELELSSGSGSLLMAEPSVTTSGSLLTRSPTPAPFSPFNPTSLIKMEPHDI
# Sequence of HSF1 (Q00613 whole entry): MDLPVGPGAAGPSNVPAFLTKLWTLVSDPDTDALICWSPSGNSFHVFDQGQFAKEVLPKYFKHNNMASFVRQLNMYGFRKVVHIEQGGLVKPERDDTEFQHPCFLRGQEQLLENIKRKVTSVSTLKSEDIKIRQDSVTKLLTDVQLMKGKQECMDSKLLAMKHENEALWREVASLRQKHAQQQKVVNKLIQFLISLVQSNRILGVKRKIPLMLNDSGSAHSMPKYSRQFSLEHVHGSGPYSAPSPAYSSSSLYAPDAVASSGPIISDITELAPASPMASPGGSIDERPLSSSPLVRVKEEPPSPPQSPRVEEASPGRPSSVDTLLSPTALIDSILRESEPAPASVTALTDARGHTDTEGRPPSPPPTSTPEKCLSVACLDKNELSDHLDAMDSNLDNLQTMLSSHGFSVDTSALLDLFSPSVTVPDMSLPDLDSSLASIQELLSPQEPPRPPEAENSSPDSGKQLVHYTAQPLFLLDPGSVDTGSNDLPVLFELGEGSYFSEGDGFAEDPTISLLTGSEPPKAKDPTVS
sequence,measurement,setting,value
TTGCAT,binding signal,FLI1,"1.5 fold enrichment (6-mer frequency, TF over GST control)"
same,binding signal,ELK1,"1.43 fold enrichment (6-mer frequency, TF over GST control)"
same,binding signal,GABPA,"1.52 fold enrichment (6-mer frequency, TF over GST control)"
same,binding signal,ERG,"1.37 fold enrichment (6-mer frequency, TF over GST control)"
same,binding signal,ELF1,"1.39 fold enrichment (6-mer frequency, TF over GST control)"
same,binding signal,EHF,"1.4 fold enrichment (6-mer frequency, TF over GST control)"
same,binding signal,SPI1,"1.44 fold enrichment (6-mer frequency, TF over GST control)"
same,binding signal,SPIB,"1.38 fold enrichment (6-mer frequency, TF over GST control)"
same,binding signal,ELK3,"1.42 fold enrichment (6-mer frequency, TF over GST control)"
same,binding signal,FEV,"1.35 fold enrichment (6-mer frequency, TF over GST control)"
same,binding signal,ETV5,"1.39 fold enrichment (6-mer frequency, TF over GST control)"
same,binding signal,HSF1,"1.3 fold enrichment (6-mer frequency, TF over GST control)"
same,binding signal,SPIC,"1.59 fold enrichment (6-mer frequency, TF over GST control)"
same,binding signal,ELF4,"1.4 fold enrichment (6-mer frequency, TF over GST control)"
same,binding signal,ELK4,"1.31 fold enrichment (6-mer frequency, TF over GST control)"
same,binding signal,ETV2,"1.53 fold enrichment (6-mer frequency, TF over GST control)"
same,binding signal,ELF3,"1.38 fold enrichment (6-mer frequency, TF over GST control)"
same,binding signal,CRX,"1.33 fold enrichment (6-mer frequency, TF over GST control)"
same,binding signal,ETV1,"1.5 fold enrichment (6-mer frequency, TF over GST control)"
